Here are results for nine molecules from PubChem BioAssay (NCATS).

In test [1] the test system is NIH3T3. Description: Cytotoxic Profiling of Annotated Libraries Using Quantitative High-Throughput Screening (AID 1296008). Further: nearly all actives have a fitted effect of over 60% in size. To be noted: Five cell lines viability, CellTiter-Glo ATP luminescence, 48-72 h; max response: hits give low values. The gist of the method:
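Compounds were pin-transferred onto cells and incubated 48 or 72 hr at 37 degree Celsius, 95% humidity. CellTiter-Glo was added, plates sat 10 min at room temperature, then ATP-coupled luminescence was imaged as the viability read-out.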

Test [2] relates to HACAT. As to the kind of experiment: qHTS assay to identify novel small-molecules to repurpose for Merkel cell carcinoma treatment (AID 1296009). Further: nearly all actives have a fitted effect of over 60% in size. Further: potency means the concentration at half of the fitted maximal effect. To be noted: MCC and control cell lines, CellTiter-Glo viability, 72 h; at 44.8 µM (top of the series) unless noted. The gist of the method: (§1)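 Cells exposed to NPC (8-point) and MIPE (11-point) compound dilutions for 72 hr at 37 degree celsius; viability read by CellTiter-Glo luminescence, normalized to no-cell and DMSO in-plate controls.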
(In general: In qHTS, concentration-response curves come from the screen itself.)

In test [3] the test system is MCC-13. The test is described as above. To be noted: MCC and control cell lines, CellTiter-Glo viability, 72 h; series mostly up to 46 µM. The gist of the method:
as §1
(ATP-based viability assays read luminescence as a measure of living cells.)

The subject of test [4] is MKL-1. The description is as above. To be noted: MCC and control cell lines, CellTiter-Glo viability, 72 h; series mostly up to 46 µM. An outline of the steps: as §1
Test [5] concerns NIH3T3. The test is described as above. To be noted: MCC and control cell lines, CellTiter-Glo viability, 72 h; at 44.8 µM (top of the series) unless noted. The gist of the method: as §1
In test [6] the test system is C33A. Description: Primary qHTS to identify gynecologic anti-cancer compounds using libraries of approved drugs and bioactive compounds (AID 1345084). Further: nearly all actives have a fitted effect of over 55% in size. To be noted: Gynecologic cancer cell panel viability, ATPlite luminescence, 48 h; series mostly up to 57.5 µM. The gist of the method:
(§2)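 Cells, 1,000 per well, were allowed to settle for 16 h at 37 C before compound addition. Five concentrations were tested for 48 h, and viability was read by ATPlite luminescence after 15 min at room temperature.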

Test [7] concerns CASKI. Described as above. To be noted: Gynecologic cancer cell panel viability, ATPlite luminescence, 48 h; series mostly up to 57.5 µM. The gist of the method:
as §2

The test system of test [8] is Es-2. The description is as above. The settings on record: Gynecologic cancer cell panel viability, ATPlite luminescence, 48 h; series mostly up to 57.5 µM. The gist of the method:
as §2

Test [9] has as its system HeLa. Described as above. The settings on record: Gynecologic cancer cell panel viability, ATPlite luminescence, 48 h; series mostly up to 57.5 µM. The gist of the method:
as §2

The test system of test [10] is Hek293T. Described as above. To be noted: Gynecologic cancer cell panel viability, ATPlite luminescence, 48 h, control line for the selectivity index; series mostly up to 57.5 µM. The gist of the method:
as §2

The test system of test [11] is JEG-3. Described as above. The settings on record: Gynecologic cancer cell panel viability, ATPlite luminescence, 48 h; series mostly up to 57.5 µM. The gist of the method: as §2
Test [12] has as its system OV90. The description is as above. The settings on record: Gynecologic cancer cell panel viability, ATPlite luminescence, 48 h; series mostly up to 57.5 µM. An outline of the steps: as §2
For test [13], the system named is PA-1. The test is described as above. The settings on record: Gynecologic cancer cell panel viability, ATPlite luminescence, 48 h; series mostly up to 57.5 µM. The gist of the method: as §2
For test [14], the system named is SKOV3. Described as above. To be noted: Gynecologic cancer cell panel viability, ATPlite luminescence, 48 h; series mostly up to 57.5 µM. An outline of the steps: as §2
The subject of test [15] is HEK293T. As to the kind of experiment: qHTS assay to identify novel small-molecules to repurpose for Merkel cell carcinoma treatment (AID 1296009). Further: nearly all actives have a fitted effect of over 60% in size. Further: potency means the concentration at half of the fitted maximal effect. The settings on record: MCC and control cell lines, CellTiter-Glo viability, 72 h; at 44.8 µM (top of the series) unless noted. The gist of the method:
as §1

For test [16], the system named is MKL-2. The description is as above. The settings on record: MCC and control cell lines, CellTiter-Glo viability, 72 h; series mostly up to 46 µM. An outline of the steps:
as §1

Test [17] deals with UISO. Described as above. The settings on record: MCC and control cell lines, CellTiter-Glo viability, 72 h; series mostly up to 46 µM. The gist of the method:
as §1

In test [18] the test system is WaGa. Described as above. The settings on record: MCC and control cell lines, CellTiter-Glo viability, 72 h; series mostly up to 46 µM. An outline of the steps:
as §1

The test system of test [19] is CAOV3. Description: Primary qHTS to identify gynecologic anti-cancer compounds using libraries of approved drugs and bioactive compounds (AID 1345084). Further: nearly all actives have a fitted effect of over 55% in size. To be noted: Gynecologic cancer cell panel viability, ATPlite luminescence, 48 h; series mostly up to 57.5 µM. The gist of the method:
as §2

Test [20] relates to MCC-26. As to the kind of experiment: qHTS assay to identify novel small-molecules to repurpose for Merkel cell carcinoma treatment (AID 1296009). Further: nearly all actives have a fitted effect of over 60% in size. Further: potency means the concentration at half of the fitted maximal effect. The settings on record: MCC and control cell lines, CellTiter-Glo viability, 72 h; series mostly up to 46 µM. An outline of the steps:
as §1

SMILES strings stand for the structures. Records with an inconclusive call do not appear. Unmarked numbers belong to inactive results. Activity calls are given as the source filed them. The call rests on the fitted dose curve; in most records, active means well fitted curve in the direction sought with a large enough effect; inconclusive means small, poorly fitted or top-dose-only effect, or another doubt; inactive means no such curve, though single readings can be large; an effect the other way counts as inactive or inconclusive.
On the % scale 0 is the no-effect control and ±100 the full control effect.

`COc1ccc(-c2cc(=S)ss2)cc1`: the molecule was classed as inactive in test [1], in test [2] and in test [5]. Moreover, the Potency entry in test [3], in [6], in [7], in test [8], in [9] and in test [10] was “inactive” each time. The Potency entry in test [11], in [12], in [13] and in [14] was “inactive” in each case. Also, the Potency in test [4] is 26.6 µM (active).
With `O=C(Nc1ccc(C(=O)O)c(O)c1)c1ccccc1`, the max response in test [1] is -1.76%. Moreover, the call in test [2] and in [15] was inactive. Besides, the Potency result in test [3], in [4], in [16], in [17], in test [18] and in test [6] was “inactive” each time. Moreover, the Potency result in test [19], in test [7], in test [8], in test [9], in [10] and in test [11] was “inactive” in each case. The Potency result in test [12], in [13] and in test [14] was “inactive” in each case.
Take `C#CC1(O)CC[C@H]2[C@@H]3CCC4=CCCC[C@@H]4[C@H]3CC[C@@]21C` (stereo not given in full): the max response in test [1] was -0.384%. Further, the outcome in test [2] and in test [15] was inactive. In addition, the Potency entry in test [6], in test [7], in [8], in test [9], in test [10] and in test [11] was “inactive” in each case. Also, in test [12], the Potency entry was “inactive”.
With `CN(C)CCn1nnnc1SCC1=C(C(=O)O)N2C(=O)[C@@H](NC(=O)Cc3csc(N)n3)[C@H]2SC1`, the result in test [1], in test [2] and in [5] was inactive. The Potency entry in test [3], in test [20], in test [4], in test [16], in test [17] and in test [18] was “inactive” in each case. The Potency entry in test [6], in test [19], in test [7], in [8], in [9] and in test [10] was “inactive” in each case. For the same molecule, the Potency result in [11], in test [12], in test [13] and in [14] was “inactive” in each case.
In the case of `COc1cc(/C=C/C(=O)N2CCN(CC(=O)N3CCCC3)CC2)cc(OC)c1OC`, the result in test [1], in test [2] and in test [5] was inactive. The Potency result in test [6], in test [19], in test [7], in test [8], in test [9] and in test [10] was “inactive” each time. The Potency entry in test [11], in test [12] and in test [13] was “inactive” in each case.
With `O=C(CS)Nc1ccccc1`, the max response in test [1] was 0.87%. Further, in test [2], the molecule was classed as inactive. The Potency entry in [3], in [18], in test [6], in [19], in test [7] and in [8] was “inactive” throughout. In addition, the Potency entry in test [9], in [10], in [11], in test [12], in test [13] and in test [14] was “inactive” in each case.
As for `CN1[C@@H]2CC[C@H]1CC(OC(c1ccccc1)c1ccccc1)C2` (stereo not given in full), in test [1], the max response is -0.104%. For the same molecule, the molecule was classed as inactive in test [2]. Also, the Potency entry in test [6], in test [7], in test [8], in test [9], in test [10] and in [11] was “inactive” throughout. Moreover, the Potency entry in test [13] and in test [14] was “inactive” throughout.
As for `Cc1c(N)c(=O)n(-c2ccccc2)n1C`, the max response in [1] was -4.09%. The molecule was classed as inactive in test [2]. The Potency result in test [3], in test [4], in [16], in test [17], in [18] and in [6] was “inactive” each time. In addition, the Potency entry in test [7], in test [8], in [9], in test [10], in test [11] and in test [12] was “inactive” in each case. Also, the Potency entry in test [13] and in test [14] was “inactive” in each case.
As to `NS(=O)(=O)c1ccc(-n2nc(C(F)(F)F)cc2-c2ccc(Cl)cc2)cc1`, the max response in test [1] is -15.5%. Further, in test [2], the call was inactive. In addition, the Potency result in test [6], in [19], in [7], in test [8], in [9] and in test [10] was “inactive” throughout. The Potency entry in test [11], in [12], in test [13] and in test [14] was “inactive” throughout.
